Our source for the AC50 and outcome values is PubChem BioAssay (EPA / NIEHS).

Molecules are shown by their SMILES. Inconclusive results are not listed. The source made the active and inactive calls. The calls were made as follows: active = hit-call score of the fitted dose curve at least 0.9, where 1 is the maximum; inconclusive = response in the unintended direction; inactive = score below 0.9.

Chain of Nuclear receptor subfamily 1 group I member 2 (Mus musculus) (O54915 whole entry, looked up, the tested form may be a part): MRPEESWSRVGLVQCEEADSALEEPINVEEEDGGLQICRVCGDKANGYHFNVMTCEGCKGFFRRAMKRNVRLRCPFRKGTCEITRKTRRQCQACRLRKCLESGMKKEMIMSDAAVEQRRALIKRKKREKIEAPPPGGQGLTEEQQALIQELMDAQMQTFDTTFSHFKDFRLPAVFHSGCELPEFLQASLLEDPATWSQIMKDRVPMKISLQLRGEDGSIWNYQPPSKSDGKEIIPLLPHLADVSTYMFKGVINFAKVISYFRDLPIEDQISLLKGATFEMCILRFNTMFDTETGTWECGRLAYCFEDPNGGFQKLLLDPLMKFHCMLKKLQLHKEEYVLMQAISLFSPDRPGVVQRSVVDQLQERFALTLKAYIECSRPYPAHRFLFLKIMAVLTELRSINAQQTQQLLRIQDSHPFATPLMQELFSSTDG

One assay has as its target Nuclear receptor subfamily 1 group I member 2 (Mus musculus) (UniProt O54915). As to the kind of experiment: ATG_mPXR_XSP1: Attagene TRANS-FACTORIAL Multi-Species (XSP1) HepG2 Assay for mouse Pregnane X Receptor (PXR) (AID 2283803). A digest of the protocol: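 Transiently transfected HepG2 cells expressing a receptor-Gal4 chimera drive a GAL4-UAS reporter; 3 nM 6-alpha-fluorotestosterone included. Reporter mRNA read 24 h post-dose by RT-PCR and capillary electrophoresis; gain of signal relative to DMSO.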
As a reminder, the AC50 is the concentration at which the activity in the assay is half-maximal. In the case of `CC(=O)S[C@@H]1CC2=CC(=O)CC[C@]2(C)[C@H]2CC[C@@]3(C)[C@@H](CC[C@@]34CCC(=O)O4)[C@H]12`, the half-maximal activity concentration (AC50) was 411 nM (active).
Still for that read-out and setting: next, `CCCCC(CC)CN1C(=O)C2C3C=CC(C3)C2C1=O` (stereo not given): 845 nM (active); `CC1(C)C(C=C(Cl)Cl)C1C(=O)OCc1cccc(Oc2ccccc2)c1` (stereo not given): 1730 nM (active).
The same measure, in the same setting: then `C=CCOC(Cn1ccnc1)c1ccc(Cl)cc1Cl` (stereo not given), with 948 nM (active).
With `CC(C)CCCCCCc1ccc(O)cc1`, the outcome was inactive.
On to `CCCCC(CC)COC(=O)c1ccccc1C(=O)O` (stereo not given), for which the concentration at half-maximal activity (AC50) is 3950 nM (active).
`CC(C)(c1ccc(O)cc1)c1ccc(O)cc1`: the outcome was inactive.
On the same count and under the same terms, then `Oc1ccc(C(c2ccc(O)cc2)C(Cl)(Cl)Cl)cc1`, with “inactive”.

A further assay deals with frog Thyroid hormone Receptor alpha (TRa), thra-a (gene 397942) (UniProt P15204). The assay is described as follows: ATG_frTRa_XSP1: Attagene TRANS-FACTORIAL Multi-Species (XSP1) HepG2 Assay for frog Thyroid hormone Receptor alpha (TRa) (AID 2283804). The procedure, abridged: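 HepG2 cells transiently transfected with frog TRa-GAL4 chimeric reporter units, dosed 24 hr with 3 nM 6-alpha-fluorotestosterone present; reporter mRNA quantified by RT-PCR, fluorescent labelling and capillary electrophoresis, gain of signal versus DMSO.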
Chain of frog Thyroid hormone Receptor alpha (TRa), thra-a (gene 397942) (P15204 whole entry, looked up, the tested form may be a part): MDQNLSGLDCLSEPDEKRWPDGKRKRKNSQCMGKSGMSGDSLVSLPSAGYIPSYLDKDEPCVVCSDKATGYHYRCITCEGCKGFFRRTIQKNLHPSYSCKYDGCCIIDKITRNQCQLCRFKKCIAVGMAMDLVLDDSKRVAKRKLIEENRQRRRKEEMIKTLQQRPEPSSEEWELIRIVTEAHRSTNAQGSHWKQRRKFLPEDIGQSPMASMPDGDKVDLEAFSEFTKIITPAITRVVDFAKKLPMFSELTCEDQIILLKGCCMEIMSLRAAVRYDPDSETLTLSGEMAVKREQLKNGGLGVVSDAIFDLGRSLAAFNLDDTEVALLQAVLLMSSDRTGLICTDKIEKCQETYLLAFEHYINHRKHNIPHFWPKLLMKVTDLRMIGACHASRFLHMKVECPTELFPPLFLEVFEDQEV
With `CC(=O)S[C@@H]1CC2=CC(=O)CC[C@]2(C)[C@H]2CC[C@@]3(C)[C@@H](CC[C@@]34CCC(=O)O4)[C@H]12`, the outcome was inactive.
Same read-out and setting: then `CC1(C)C(C=C(Cl)Cl)C1C(=O)OCc1cccc(Oc2ccccc2)c1` (stereo not given), with “inactive”.
Same read-out and setting: next, `C=CCOC(Cn1ccnc1)c1ccc(Cl)cc1Cl` (stereo not given): “inactive”; `C#C[C@]1(O)CC[C@H]2[C@@H]3CCC4=CC(=O)CC[C@@H]4[C@H]3CC[C@@]21CC`: “inactive”.
The same measure, in the same setting: then `CC(C)(c1ccc(O)cc1)c1ccc(O)cc1`, with “inactive”; and `Oc1ccc(C(c2ccc(O)cc2)C(Cl)(Cl)Cl)cc1`, with “inactive”; and `O=C(c1ccc(O)cc1O)c1ccc(O)cc1O`, with “inactive”.
